# From PubChem BioAssay AID1063 (University of Pittsburgh Molecular Library Screening Center, 2008)
# Out of some 200,000 compounds screened, about 18,000 (9%) were called active. The full list was thinned out, with actives kept by preference. A number with no mark means an inactive call. No stated cut-off is given here; in the data, active means inhibition above about 50%; inactive means the rest.
# Assay: antileishmanial activity against promastigotes – primary screen (AID 1063);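 further: promastigotes grown with compound for 44 hours at 28 °C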
# Conditions: Leishmania major promastigotes, resazurin fluorescence viability; at 10 µM; hits give high values
row,Compound,inhibition
1,COc1ccc(C2OCC3(CO2)SC(=O)NC3=O)cc1OC (stereo unspecified),-7.62%
2,COc1cc(NC(=S)NCCSc2ccc(C)cc2)cc(OC)c1,7.14%
3,O=C(CN1CCCC1)N1CCN(c2ccccc2)CC1,-4.42%
4,COc1ccc(CCNC(=O)CSc2nc(-c3ccc(OC)c(OC)c3)ccc2C#N)cc1,27.6%
5,Cc1ccc(SC(C)C(=O)NCc2ccc(F)cc2)cc1 (stereo unspecified),-1.71%
6,O=C1Nc2ccccc2C12Nc1ccccc1S2 (stereo unspecified),-4.59%
7,CC1(C)OC(=O)C(=CNC(CO)C(=O)O)C(=O)O1 (stereo unspecified),-4.58%
8,Cc1cccc(C(=O)Nc2ccccc2C(=O)NCc2cccnc2)c1,-3.01%
9,O=C1CSC(c2cccc(F)c2)N1c1ccccc1F (stereo unspecified),1.64%
10,COc1ccc(NC(=O)CSc2nc(C)cs2)cc1,8.18%
11,COc1cccc(CC2(CO)CCCN(Cc3nc(-c4cccs4)oc3C)C2)c1 (stereo unspecified),2.57%
12,COc1ccc(N(C)S(=O)(=O)c2cccc3nsnc23)cc1,-1.4%
13,Cn1nnnc1SCC(=O)NNC(=O)c1ccc(Br)cc1,-7.24%
14,Cc1cccc(NC(=S)Nc2ccc(Cl)c(Cl)c2)c1,33.5%
15,ClC1(Cl)CC1CSc1ncn[nH]1 (stereo unspecified),3.37%
16,Cc1ccc(C2=NN(C(=O)COc3ncnc4ccccc34)C(c3ccco3)C2)cc1 (stereo unspecified),-5.8%
17,CCOc1ccc(C(=O)Nc2cccc(-c3ccc4nncn4n3)c2)cc1,-2.57%
18,Cc1cccc(NC(=O)c2cccc(C(F)(F)F)c2)c1,13.2%
19,CN1CCN(C(=O)CCc2nc(-c3ccc(Cl)cc3)no2)CC1,-4.14%
20,CCOCCCNCc1ccc(OCc2ccc(F)cc2)c(OC)c1,97.1% (active)
21,COc1cc(/C=N\Nc2ccc([N+](=O)[O-])cn2)ccc1OCC(=O)O,4.37%

row,Compound,inhibition
1,CC1(C)Cc2c(C#N)c(SCc3nc4ccccc4[nH]3)nc(N3CCOCC3)c2CO1,34.1%
2,Cc1cccc(Oc2c([N+](=O)[O-])c(=O)n(C)c3ccccc23)c1,-3.73%
3,CN1CCN(/N=C/c2ccc(-c3ccc([N+](=O)[O-])cc3)o2)CC1,-3.39%
4,O=C(Oc1cccc(O)c1)C1CCCCC1,-0.1%
5,Cc1cc(OCC(=O)NC2CCN(C)CC2)ccc1[N+](=O)[O-],55% (active)
6,C/C(=N/Nc1ccc(Cl)cc1)c1cnnc(-c2ccccc2)n1,2.35%
7,Cn1c(C(=O)NCCCN2CCN(c3cccc(Cl)c3)CC2)cc2c(=O)n(C)c3ccccc3c21,62.5% (active)
8,COC(=O)CC1=NN(c2ccccc2)C(=O)C1,-3.08%
9,O=C(COC(=O)c1ccc(Cl)nc1)NCc1cccs1,-8.06%
10,NNC(=O)c1cnn(-c2ccccc2)c1C(F)(F)F,-1.35%
11,COc1cccc2sc(NNC(=O)c3nc4ccccc4s3)nc12,48.5%
12,COc1cc(CN(C)Cc2nc3cc(C(F)(F)F)ccc3c(=O)[nH]2)ccc1OC(F)F,8.36%
13,COc1cccc(NC(=O)Cn2c3ccccc3c3nc4n(c(=O)c32)CCS4)c1,1.79%
14,CCOc1ccc2nc(Nc3nc4ccc(NC(C)=O)cc4s3)sc2c1,72.1% (active)
15,N=c1n(CCc2ccccc2)c2ccccc2n1Cc1ccccc1F,97.3% (active)
16,CCc1c(C)nc2cc(C)[nH]n2c1=O,65% (active)
17,O=C(COc1ccc(Cl)cc1)NCc1nnc(SCC(=O)NCC2CCCO2)o1 (stereo unspecified),-8.43%
18,CCOC(=O)c1c(NC(=O)C2CCN(S(=O)(=O)c3ccc(Cl)cc3)CC2)sc2c1CCCC2,6.41%
19,CCOc1cnc(C(=O)NNC(=O)c2ccccc2Br)o1,-1.9%
20,COc1ccc(C(=O)NC(=O)CSc2nnc(-c3ccco3)n2-c2ccccc2)cc1,-4.51%
21,CCNC(=O)COc1cc(C)c(Br)c(C)c1,-1.41%

row,Compound,inhibition
1,CCNC(=S)NNC(=O)C1CCN(Cc2ccccc2)CC1,-3.47%
2,O=C(/C=C/c1ccc(Cl)c([N+](=O)[O-])c1)c1cccnc1,100% (active)
3,CN1CCNC(=O)C1CC(=O)NCCC1=CCCCC1 (stereo unspecified),4.58%
4,CC(=O)N(CCCN(C)C)c1nc2ccc(C)cc2s1,-6.81%
5,OCCN(Cc1ccccc1)Cc1ccc(Cl)cc1,78.8% (active)
6,CCCN(CCC)CCCNC(=O)CNC(=O)c1nn(-c2ccc(OC)cc2)c(=O)c2ccccc12,1.38%
7,Cc1c(-c2nn(C)c(=O)c3ccccc23)oc2ccc(F)cc2c1=O,94.9% (active)
8,Cc1nc2ccc(C(=O)N3CCN(c4ccccc4)CC3)cc2s1,-9.02%
9,O=C(NC1CCCCC1)C1CCCN(S(=O)(=O)c2ccc(Br)s2)C1 (stereo unspecified),12.5%
10,CCCCc1nc2ccccc2c(NC(=O)CN2CCN(C)CC2)c1CCC,32.8%
11,O=C(Nc1ccccc1Cl)/C(Cl)=C(\Cl)S(=O)c1ccccc1 (stereo unspecified),101% (active)
12,CC12CCC(C(=O)N(NC(=O)c3ccccc3O)C1=O)C2(C)C (stereo unspecified),69.9% (active)
13,CCN(CC)CCNS(=O)(=O)c1ccc(/C=C/C(=O)O)cc1,-2.33%
14,COc1ccc(O)c(C=Nc2cc(C)on2)c1,-9.53%
15,Cc1cc(OCCN2CCCC2)cc(C(C)C)c1,92.5% (active)
16,CCOc1cc(/C=N/O)ccc1OCc1ccccc1F,-1.85%
17,Cn1cnnc1SCc1nnc(-c2ccccc2Br)o1,-7.2%
18,CCn1c(SCc2ccc(C)cc2)nnc1-c1nn(-c2ccccc2)ccc1=O,5.13%
19,CN(C)c1ccnc(Nc2ccc(F)cc2)c1C#N,-2.28%
